Laboratory results: PubChem BioAssay (NCATS)
Inconclusive results are not listed. Activity calls are given as the source filed them. Calls follow the shape of the dose curve; as a rule, active = well fitted inhibition curve with a large enough effect; inconclusive = small, poorly fitted or top-dose-only effect; inactive = flat fitted curve, though single readings scatter.

Columns and labels:
Test in all cases: Cytotoxic Profiling of Annotated Libraries Using Quantitative High-Throughput Screening (AID 1296008); also: nearly all actives have a fitted effect of over 60% in size
Details in all cases: Five cell lines viability, CellTiter-Glo ATP luminescence, 48-72 h; max response: stronger effect = lower value
CRL-7250 = normal cell line; test system: CRL-7250
Method in brief: (§1)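 Compounds were pin-transferred onto cells and incubated 48 or 72 hr at 37 degree Celsius, 95% humidity. CellTiter-Glo was added, plates sat 10 min at room temperature, then ATP-coupled luminescence was imaged as the viability read-out.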

HEK293 = test system: HEK293
Method in brief: as §1

HaCat = test system: HaCat
Method in brief: as §1

KB-3-1 = test system: KB-3-1
Method in brief: as §1

NIH3T3 = test system: NIH3T3
Method in brief: as §1

Measured: max response
% is scaled to controls: 0 for no effect and ±100 for the full control effect.

C=C1C2CCC3C(CCC4[C@@]3(C)CCC[C@@]4(C)C(=O)O)(C2)[C@@H]1OC(=O)/C(C)=C\C (stereo not given in full)
inactive: CRL-7250 -44.5% | HEK293 -104% | HaCat -0.634% | KB-3-1 2.48% | NIH3T3

CC1(C)CC[C@]2(C(=O)O[C@@H]3O[C@H](CO[C@@H]4O[C@H](CO)[C@@H](O)[C@H](O)[C@H]4O)[C@@H](O)[C@H](O[C@@H]4O[C@H](CO)[C@@H](O)[C@H](O)[C@H]4O)[C@H]3O)[C@H](O)C[C@]3(C)C(=CCC4[C@@]5(C)CC[C@H](O[C@@H]6OC[C@@H](O)[C@H](O)[C@H]6O)[C@@](C)(C(=O)O)C5CC[C@]43C)[C@@H]2C1 (stereo not given in full)
inactive: CRL-7250 -2.05% | HEK293 -13.5% | HaCat -5.99% | KB-3-1 2.29% | NIH3T3

Cc1cc(O[C@@H]2O[C@H](COC(=O)CC(=O)O)[C@@H](O)[C@H](O)[C@H]2O)c(C(C)C)cc1O
inactive: CRL-7250 0.0068% | HEK293 -1.41% | HaCat 0.109% | KB-3-1 -13.3% | NIH3T3

C=Cc1cc2oc(-c3ccc(O)c(F)c3)nc2cc1O
inactive: CRL-7250 | HEK293 -3.32% | HaCat -11% | KB-3-1 | NIH3T3

CCC1(O)CC2c3cc(OC)c(OC)cc3CCN2CC1CC(C)C (stereo not given)
inactive: CRL-7250 -19.7% | HEK293 0.903% | HaCat -10.4% | KB-3-1 7.48% | NIH3T3

CC(=O)O[C@@H]1C(=O)C(C)=C(CCC(C)CC(=O)O)[C@@]2(C)CCCC(C)(C)C12 (stereo not given in full)
inactive: CRL-7250 | HEK293 0.534% | HaCat -6.8% | KB-3-1 -5.14% | NIH3T3

C=C1CCC2[C@@](C)(C(=O)O)CCC[C@@]2(C)[C@@H]1CCc1ccoc1 (stereo not given in full)
inactive: CRL-7250 -7.76% | HEK293 -0.447% | HaCat -0.12% | KB-3-1 -3.34% | NIH3T3

Cn1cc(Nc2cnccc2C(=O)O)c2cccnc21
inactive: CRL-7250 1.11% | HEK293 -5.52% | HaCat 4.86% | KB-3-1 | NIH3T3

COc1cn(-c2ccc(-n3cccn3)cc2F)nc(-c2ccnn2-c2ccccc2)c1=O
inactive: CRL-7250 1.34% | HEK293 -9.47% | HaCat -2.34% | KB-3-1 7.34% | NIH3T3

CC(C)(OC1OC(CO)C(O)C(O)C1O)C1CCC(O)(CO)C2CC(=O)C(C)(O)C2C1 (stereo not given)
inactive: CRL-7250 | HEK293 -8.37% | HaCat 0.066% | KB-3-1 2.59% | NIH3T3

CCCCCOC(=O)Nc1nc(=O)n(C2O[C@H](C)[C@@H](O)[C@H]2O)cc1F (stereo not given in full)
inactive: CRL-7250 | HEK293 -11.1% | HaCat -6.73% | KB-3-1 | NIH3T3

C=C1CCC2C(C)(C(=O)OC)CCCC2(C)C1CCC1=CCOC1=O (stereo not given)
inactive: CRL-7250 3.38% | HEK293 2.4% | HaCat 1% | KB-3-1 | NIH3T3

COC(=O)[C@H](O)[C@H]1C(C)(C)[C@H](OC(C)=O)[C@@]2(O)C(=O)[C@]1(C)C1CC[C@]3(C)C(CC(=O)O[C@H]3c3ccoc3)[C@]13O[C@@H]32 (stereo not given in full)
inactive: CRL-7250 | HEK293 -3.86% | HaCat 4.44% | KB-3-1 -6.4% | NIH3T3

CC(=O)OC1CCC2(C)C(CCC3(C)C2CC=C2C4CC(C)(C)CCC4(C)CCC23C)C1(C)C(=O)O (stereo not given)
inactive: CRL-7250 -8.32% | HEK293 | HaCat -5.03% | KB-3-1 3% | NIH3T3 3.68%

C=C1C(O)CC2C(C(=O)O)=COC(O[C@@H]3O[C@H](COC(=O)c4ccc(O)cc4)[C@@H](O)[C@H](O)[C@H]3O)C12 (stereo not given in full)
inactive: CRL-7250 | HEK293 -1.77% | HaCat 2.09% | KB-3-1 | NIH3T3

CC(C)CC[C@@H](O)[C@](C)(O)[C@H]1CC[C@@]2(O)C3=CC(=O)[C@@H]4C[C@@H](O)[C@@H](O)C[C@]4(C)[C@H]3CC[C@]12C
inactive: CRL-7250 -1.43% | HEK293 3.83% | HaCat 4.07% | KB-3-1 | NIH3T3

C[C@]1(OC(=O)/C=C\c2ccc(O)cc2)C[C@@H](O)[C@]2(O)C=CO[C@@H](O[C@@H]3O[C@H](CO)[C@@H](O)[C@H](O)[C@H]3O)C12 (stereo not given in full)
inactive: CRL-7250 -13.5% | HEK293 -4.97% | HaCat -23.9% | KB-3-1 | NIH3T3

C=C1C[C@H](O)[C@@H](O)[C@@]2(C)C1[C@@H](O)[C@H]1OC(=O)C3[C@@H](C)[C@@H](O)[C@H](O)C2[C@]31C (stereo not given in full)
inactive: CRL-7250 -9.79% | HEK293 3.52% | HaCat -3.92% | KB-3-1 | NIH3T3

CC(C)CC(=O)OC[C@@]1(O)C[C@@]23CC[C@H]4[C@@](C)(CCC[C@@]4(C)C(=O)O)[C@@H]2CC[C@@H]1C3
inactive: CRL-7250 | HEK293 1.06% | HaCat -4.56% | KB-3-1 4.98% | NIH3T3

O=C(Cc1ccc(Cl)cc1)Nc1cnccc1C(=O)O
inactive: CRL-7250 | HEK293 4.18% | HaCat -20.9% | KB-3-1 1.29% | NIH3T3

CCC(=O)OCC(=O)[C@@]1(OC(=O)CC)[C@@H](C)C[C@H]2[C@@H]3CCC4=CC(=O)C=C[C@]4(C)[C@@]3(F)[C@@H](O)C[C@@]21C
inactive: CRL-7250 -9.64% | HEK293 -7.33% | HaCat -29.8% | KB-3-1 | NIH3T3

O=C(OCc1ccccc1O[C@@H]1O[C@H](CO)[C@@H](O)[C@H](O)[C@H]1O)C1(O)C=CCCC1O (stereo not given in full)
inactive: CRL-7250 3.78% | HEK293 2.2% | HaCat -2.8% | KB-3-1 5.3% | NIH3T3

C=C1CC[C@@]2(OC1)O[C@H]1CC3C4CC=C5C[C@@H](O[C@@H]6O[C@@H](C)[C@H](O)[C@@H](O)[C@H]6O)C[C@@H](O[C@@H]6O[C@H](C)[C@H](O)[C@H](O)[C@H]6O[C@@H]6O[C@@H](C)[C@H](O)[C@@H](O)[C@H]6O)[C@]5(C)C4CC[C@]3(C)[C@H]1[C@@H]2C (stereo not given in full)
inactive: CRL-7250 | HEK293 1.18% | HaCat -14.8% | KB-3-1 5.01% | NIH3T3

CNc1nc(Cc2ccccc2)nc2c1CCNC[C@@H]2C
inactive: CRL-7250 -3.14% | HEK293 -0.288% | HaCat -17.6% | KB-3-1 -9.65% | NIH3T3

C[C@@]1(O)[C@H](O)[C@@H](CO)O[C@H]1n1cnc2c(=O)[nH]c(N)nc21
inactive: CRL-7250 0.111% | HEK293 0.681% | HaCat -4.96% | KB-3-1 | NIH3T3

Cc1c(O)cc2c(c1O)COC1(O)CCCOC21 (stereo not given)
inactive: CRL-7250 -4.56% | HEK293 -1.54% | HaCat -19.1% | KB-3-1 | NIH3T3

CC1(C)C=Cc2c(ccc3c2[N+]([O-])=C2C3(O)CC34NC(=O)C5(CCCN5C3=O)CC4C2(C)C)O1 (stereo not given)
inactive: CRL-7250 -1.3% | HEK293 -1.32% | HaCat -0.0821% | KB-3-1 | NIH3T3

CC(C)C1(O)NC(=O)C(CC2(O)c3ccccc3N3C(=O)C(C)(C)NC32)n2c1nc1ccccc1c2=O (stereo not given)
inactive: CRL-7250 | HEK293 | HaCat -2.62% | KB-3-1 | NIH3T3 -5.54%

C=C(C(=O)O)[C@@H]1CC[C@@]2(C)CC[C@@H](O)C(=C)C2C1 (stereo not given in full)
inactive: CRL-7250 4.71% | HEK293 -1.36% | HaCat -0.0078% | KB-3-1 -6.38% | NIH3T3

O=C(N[C@H](Cc1ccccc1)C(=O)O)c1sc2cc(F)ccc2c1Cl
inactive: CRL-7250 2.45% | HEK293 -2.83% | HaCat -0.292% | KB-3-1 | NIH3T3

COc1cc(C(C)=O)ccc1O[C@@H]1O[C@H](CO[C@@H]2OC[C@@H](O)[C@H](O)[C@H]2O)[C@@H](O)[C@H](O)[C@H]1O
inactive: CRL-7250 0.428% | HEK293 -0.597% | HaCat -2.37% | KB-3-1 7.17% | NIH3T3

CC(C)(CC(=O)N1CCCC1)NCC(=O)N1C[C@@H](F)C[C@H]1C#N
inactive: CRL-7250 -2.43% | HEK293 -0.937% | HaCat -28% | KB-3-1 1.01% | NIH3T3

CC1=C2CC(=O)C(C)CC/C=C(\C)CC2(O)OC1=O (stereo not given)
inactive: CRL-7250 -4.8% | HEK293 0.476% | HaCat 2.42% | KB-3-1 3.81% | NIH3T3

Cc1ccc(Cl)cc1N(CC(=O)Nc1c(F)cccc1F)S(C)(=O)=O
inactive: CRL-7250 -3.38% | HEK293 -7.88% | HaCat -2.84% | KB-3-1 5.59% | NIH3T3

C/C(=C\C(=O)C(C)C1CCC2C3=C(CCC21C)C1(C)CCC(=O)C(C)(C)C1(O)CC3)C(C)(C)O (stereo not given)
inactive: CRL-7250 3.05% | HEK293 -15.6% | HaCat 1.49% | KB-3-1 -3.74% | NIH3T3

COc1ccc(O[C@@H]2O[C@H](CO)[C@@H](O)[C@H](O)[C@H]2O)cc1OC
inactive: CRL-7250 | HEK293 3.27% | HaCat -16.7% | KB-3-1 | NIH3T3

COc1c2c(c(C)c3c1C(=O)OC3)OC1(C)CC(O)C34OC(OC)(CCC3(C)C1C2)OC4(C)CO (stereo not given)
inactive: CRL-7250 | HEK293 -8.39% | HaCat 2.59% | KB-3-1 | NIH3T3

C[C@@H]1C[C@H]2OC(=O)[C@@]3(C)CCC[C@](C)(C23)[C@@]1(O)CCC1=CC(=O)OC1O (stereo not given in full)
inactive: CRL-7250 | HEK293 -8.41% | HaCat 3.15% | KB-3-1 | NIH3T3

CCOC(=O)c1ccc(NC2CCCCC2)c(N)c1
inactive: CRL-7250 | HEK293 -10.7% | HaCat -10.7% | KB-3-1 -6.34% | NIH3T3
